This is a sample that favours compounds with a hit; in the whole collection about 8.1% have one here.
MCF10A rereplic – DNA re-replication induction in MCF 10a cells | MCF 10A DNA re-replication, Hoechst nuclear intensity, 48 h | Potency, µM (top dose mostly 46.1 µM), for inactives: top-dose activity, positive = re-replication, hits mostly activators | 2.9% of 350,000 active | AID 624296; also: % of control where 0% means no effect; nearly all actives have a fitted effect of over 50% in size
KB-V1 MDR tox – kills drug-selected multidrug resistant KB-V1 cells; AID 1347076; 3.4% of 400,000 active; KB-V1 MDR cells viability, CellTiter-Glo, 72 h; Potency, µM (highest dose often 46.1 µM), hits mostly cytotoxic; also: % is scaled to controls: 0 for no effect and ±100 for the full control effect; nearly all actives have a fitted effect of over 60% in size
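Cytotoxicity toward P-gp-expressing KB-V1 cells was determined as loss of CellTiter-Glo luminescence after 72 h at 37 degrees C. Compounds were tested in quantitative HTS format across a concentration range, with curves fitted to normalized data.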
KB-3-1 tox – kills parental KB-3-1 adenocarcinoma cells | KB-3-1 viability, CellTiter-Glo ATP luminescence, 72 h | AID 1347075 | Potency, µM (series often up to 46.1 µM), usual class: cytotoxic | 1.4% of 400,000 active; also: % is scaled to controls: 0 for no effect and ±100 for the full control effect; nearly all actives have a fitted effect of over 60% in size
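Cytotoxicity in the drug-sensitive parental line KB-3-1 was scored as loss of CellTiter-Glo luminescence following 72 h incubation with compound. Values come from curve fitting of normalized concentration-response data.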
ELG1 repair inh – inhibitors of ELG1-dependent DNA repair in HEK293T cells; 2.3% of 330,000 active; HEK293T ELG1-luciferase reporter, luminescence, 16 h; DNA damage induced by 5-fluorouridine; Potency, µM (series often up to 46.1 µM), for the others: at the top dose activity change, negative = inhibition, hits mostly inhibitors; also: % is scaled to controls: 0 for no effect and ±100 for the full control effect; nearly all actives have a fitted effect of over 55% in size
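5-Fluorouridine DNA damage + compound/DMSO, 2,000 cells/well, 16 h, 37 °C/5% CO2. ONE-Glo, 30 min RT, luminescence. Readout = decrease in reporter signal.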
SW480 rereplic – induces DNA re-replication in SW480 colon adenocarcinoma cells; AID 624297; Potency, µM (highest dose often 46.1 µM), for inactives: top-dose re-replication activation, hits mostly activators; SW480 DNA re-replication, Hoechst DNA content imaging, 48 h; 1.8% of 340,000 active; also: % of control where 0% means no effect; nearly all actives have a fitted effect of over 55% in size
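Readout is total intensity of Hoechst-stained nuclei, excited at 405 nm and collected at 500-530 nm. Compound treatment lasted 48 hr at 37 C in 5% CO2 before staining.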
* = called active by the depositor; i = inactive; ? = inconclusive; / = not tested or not shown; [ ] = dose if it differs, or a comment. Calls follow the shape of the dose curve; as a rule, active = well fitted curve in the direction sought with a large enough effect; inconclusive = small, poorly fitted or top-dose-only effect, or another doubt; inactive = no such curve, though single readings can be large; an effect the other way counts as inactive or inconclusive. Potency is read from the fitted curve at half-maximal effect.

SMILES | MCF10A rereplic | KB-V1 MDR tox | KB-3-1 tox | ELG1 repair inh | SW480 rereplic
Cc1ccc(-n2nc3c(N4CCCC(C(=O)NCCc5ccccc5)C4)nnc(C)c3c2C)cc1 (stereo not given) | / | i | i | / | /
Cc1ccc(C)c(S(=O)(=O)ON2C(=O)c3ccccc3C2=O)c1 | 5.8µM* | i | ? | 16.3% | ?
CC1C(=O)N(Cc2cn(Cc3ccco3)nn2)CCS(=O)(=O)N1Cc1ccc(-c2ccncc2)cc1 (stereo not given) | / | i | i | / | /
CCC1OC(=O)C[C@@H](O)[C@H](C)[C@@H](OC2OC(C)CC(N(C)C)C2O)[C@@H](CC=O)C[C@@H](C)C(=O)/C=C/[C@]2(C)OC2C1C (stereo not given in full) | 17.3% | / | / | / | ?
CCOC(=O)N1CCC(NC(=O)CCc2c(C)nc3nc(C)nn3c2C)CC1 | -6.4% | i | i | 1.6% | -9.1%
Cc1ccc(-c2ccc(C(=O)O)c(C)n2)cc1 | -46.5% | i | i | -0.7% | 2.31µM*
O=S(=O)(Cc1ccccc1)N1CCC(c2nc(-c3cccs3)no2)CC1 | 2.1% | 20.6µM* | i | -16.0% | -8.9%
O=C(COC(=O)c1ccc(F)c(S(=O)(=O)N2CCOCC2)c1)NCCc1ccc(F)cc1 | -2.5% | i | i | 0.0% | -19.1%
Fc1ccc(Nc2nc(N3CCOCC3)nc(N3CCOCC3)n2)cc1 | -0.9% | i | i | ? | 12.7%
COc1ccc(/C=N/Nc2cc(C)nc3ccc(Br)cc23)cc1 | 11.6µM* | 16.4µM* | ? | ? | 16.4µM*
Cc1c(N/C(=N/S(=O)(=O)c2ccc(Cl)cc2)c2ccccc2)c(=O)n(-c2ccccc2)n1C | 2.6% | / | / | 1.2% | -4.3%
CCn1c(COc2ccccc2C)nnc1SCC(=O)CC(=O)Nc1ccccc1OC | ? | 8.2µM* | i | -10.0% | 0.2%
CC(CCc1ccccc1)NC(=O)C1CCCN(c2nnc(-n3cccc3)s2)C1 (stereo not given) | 22.3% | i | i | ? | 2.0%
COC(=O)c1c(NC2=NS(=O)(=O)c3ccccc32)sc2c1CCC(C(C)(C)C)C2 (stereo not given) | ? | i | i | / | -4.5%
Clc1ccc2nc(CSc3nnc(-c4c[nH]c5ccccc45)o3)cn2c1 | 8.3% | i | i | / | -3.1%
Cc1ccc(C)c(-c2nn(CC(=O)Nc3cc(F)ccc3F)c(=O)c3c2CCCC3)c1 | / | i | i | / | /
O=C(Nc1cccc([N+](=O)[O-])c1)Nc1cccs1 | 0.651µM* | i | i | -27.4% | -9.4%
CN(C(=O)CSc1nc(N)cc(=O)[nH]1)C1CCCCC1 | / | ? | i | / | /
Cc1ccc(S(=O)(=O)N2CCOCC2)s1 | 8.4% | i | i | 1.8% | -0.9%
COc1ccccc1COC(=O)Nc1c(C)nn(C)c1Cl | 8.6% | 23.1µM* | i | -4.3% | -4.1%
Cc1cc(N2CCC(C(=O)N3CCN(c4cccc(C)c4C)CC3)CC2)n2ncnc2n1 | ? | i | i | 20.6µM* | 4.0%
COc1ccc(C(O)(c2ccccc2OC)C(CN2CCOCC2)c2ccccc2)cc1 (stereo not given) | 4.6% | 20.6µM* | ? | -18.4% | 1.8%
CCC1(C)Cc2c(sc3[nH]c(=O)[nH]c(=O)c23)CS1 (stereo not given) | 1.2% | 11.6µM* | i | 7.6% | -5.6%
COc1ccc2c(c1OC)C(=O)N1c3ccccc3COC21 (stereo not given) | 13.9% | i | i | ? | -1.4%
Cc1cc([N+](=O)[O-])c2[nH]c(C(=O)N/N=C/c3ccccc3C(=O)O)c(-c3ccccc3)c2c1 | ? | 4.11µM* | i | -3.0% | ?
SMILES | MCF10A rereplic | KB-V1 MDR tox | KB-3-1 tox | ELG1 repair inh | SW480 rereplic
O=C(COC(=O)COc1ccccc1)Nc1ncc([N+](=O)[O-])s1 | -3.1% | i | i | 16.6% | -3.5%
C(=N\Nc1nc(N2CCCCC2)nc(N2CCCCC2)n1)/c1c[nH]c2ccccc12 | 12.1% | i | i | ? | 4.0%
Cc1cc(/C=C/c2c(C)cnc3ccccc23)ccc1N(C)C | / | 16.4µM* | ? | / | /
CCOc1cc(CNc2ccc(CNc3ncn[nH]3)cc2)ccc1OCc1ccccc1 | 21.4% | 18.4µM* | 23.1µM* | -29.3% | -44.0%
Cc1nn(C)c(Cl)c1NC(=O)OCc1ccc(F)cc1 | -185.4%[0.0737 µM] | i | i | ? | 17.8%
Cc1ccc(C)c(NC(=O)CCCN2C(=O)C(c3ccccc3)Oc3cccnc32)c1 (stereo not given) | / | i | i | / | /
Cc1cc(C)n(-c2nc3c(c(=O)[nH]c(=O)n3C)n2CC(O)COc2ccc(Cl)cc2Cl)n1 (stereo not given) | ? | ? | 2.06µM* | -7.7% | ?
Cc1ccc(CN2C(=O)CNC2=S)cc1 | -0.1% | i | i | -4.2% | 2.4%
CCCCN(C(=O)C1=CC=CN2CCS(=O)(=O)N=C12)c1ccccc1 | 8.6% | i | i | ? | -2.4%
CN1CCN(c2ccccc2NC(=O)c2c(F)cccc2F)CC1 | -3.7% | i | i | 3.7% | -2.9%
COc1ccc2nc(NC(=O)C3CCN(S(=O)(=O)c4cccnc4)CC3)sc2c1 | 23.8% | i | i | ? | 18.9%
COc1ccc2ccc3cccc[n+]3c2c1 | ? | i | 13µM* | / | ?
Cn1c(=O)c(=O)n(C)c2cc(N3CCCCC3)c(NS(=O)(=O)c3ccc(Br)cc3)cc21 | -0.6% | i | i | ? | 7.31µM*
CC(=O)Nc1c([N+](=O)[O-])cc2c3c(cccc13)CC2 | / | i | i | / | /
Cc1cc(C)c(NC(=O)c2c(C)nn(-c3ccc(F)cc3)c2-n2cccc2)c(C)c1 | / | i | ? | / | /
COc1ccc(C(=O)Nc2nc3c(s2)CCCC3)cc1S(=O)(=O)N1CCCc2ccccc21 | ? | 5.17µM* | ? | -15.5% | ?
COc1ccccc1NC(=O)CCN1C(=O)/C(=C\c2cc(OC)c(OC)c(OC)c2)SC1=S | 1.0% | i | i | ? | 5.0%
O=C(/C=C/c1ccccc1F)c1cccc([N+](=O)[O-])c1 | 20.6µM* | i | i | ? | 85.6%
CC(=O)Nc1cc(-c2ccc(F)cc2)cn2c(-c3ccc(F)cc3)cnc12 | / | i | i | / | /
Cc1ccc(CN=C2Nc3ccccc3CS2)cc1 | ? | 13µM* | ? | ? | 0.0%
O=C(N1CCN(c2ccc(F)cc2)CC1)C12CC3CC(CC(C3)C1)C2 | 4.4% | i | i | ? | -4.5%
CCN(CC)C(=O)c1cccc(-c2csc(C(O)c3ccc(OC)cc3)n2)c1 (stereo not given) | / | 18.4µM* | ? | / | /
CN1CCN(C(=O)c2ccc(CN3CCOCC3)cc2)CC1 | 13.3% | i | i | 6.1% | -2.4%
